HCV inhibitor = blocks hepatitis C virus | Huh7.5.1 HCVcc-Cre infection, luciferase reporter, 44 h | Potency, µM (doses to about 41.8 µM), without a hit: at the top dose activity change, negative = inhibition, most hits filed as inhibitors | 3.4% of 340,000 active; also: % is scaled to controls: 0 for no effect and ±100 for the full control effect
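Cells (1,000/well) were plated 4 h before compound, then infected with HCVcc-Cre virus (~0.5 moi). After 44 h further culture, infection was read as luciferase luminescence following a 15 min substrate incubation at room temperature.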
SARS PLP yeast = SARS-CoV PLP inhibition in yeast | 0.19% of 330,000 active | Potency, µM (doses to about 32.9 µM), without a hit: at the top dose activity, positive = growth rescue, hits mostly activators | S. cerevisiae expressing SARS-CoV PLpro, growth rescue; calls by dose curve; also: 0% is about no effect; nearly all actives have a fitted effect of over 55% in size
NS1 inh = influenza NS1 inhibition. Potency, µM (titrated, usually from 46.1 µM), for the others: top-dose activity, positive = more growth. 0.4% of 270,000 active; calls by dose curve; also: actives are rising curves; nearly all actives have a fitted effect of over 50% in size
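In this qHTS, NS1 from influenza A is expressed in budding yeast, where it slows growth. Cells are switched from glucose to 2% galactose medium (pH 6.0, -URA), treated with compound, and growth recovery is read at OD600.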
AMA1 RON2 block = AMA1-RON2 (P. falciparum) interaction inhibition; AlphaScreen AMA1-biotinylated RON2 peptide binding; Potency, µM (titrated, usually from 58.2 µM), for inactives: top-dose activity change, negative = inhibition, hits mostly inhibitors; 0.2% of 360,000 active;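 also: 0% = vehicle wells and -100% = peptide control; nearly all actives have a fitted effect of over 45% in size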
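AMA1 (3D7) with his tag at 25 nM final met compounds first, then biotinylated RON2 peptide at 25 nM; detection used donor plus acceptor beads, 10 µg/mL apiece, read by AlphaScreen after 30 min at room temperature.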
Pf growth 48h = P. falciparum growth inhibition at 48 hours (one generation). P. falciparum luciferase growth in erythrocytes, 48 h. Potency, µM (doses to about 28.7 µM), for the others: at the top dose activity change, negative = inhibition, actives largely listed as inhibitors. 5.9% of 310,000 active. AID 504832; also: % is scaled to controls: 0 for no effect and ±100 for the full control effect
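Growth was read as firefly luciferase luminescence after a 48 h, 37 C, 5% CO2 exposure of compounds to reporter-bearing P. falciparum cultures (0.1% parasitemia, 2% hematocrit final) in Albumax-supplemented RPMI 1640.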
Pf growth 96h = P. falciparum growth inhibition at 96 hour, primary screen for plastid delayed-death inhibitors; P. falciparum luciferase reporter growth, 96 h; Potency, µM (series often up to 28.7 µM), for inactives: at the highest dose activity change, negative = inhibition, most hits filed as inhibitors; AID 504834; 6.9% of 320,000 active; also: % is scaled to controls: 0 for no effect and ±100 for the full control effect
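Delayed-death screen, second-generation endpoint: infected erythrocytes, 2% hematocrit, 0.05% parasitemia final; 96 hours at 37 C, 5% CO2; luciferase detection reagent; luminescence decrease equals reduced growth.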
An asterisk follows results filed as active; ? = inconclusive; / = no result given; [ ] = dose if it differs, or a comment. A selection: hits, their analogues and other compounds. The true share with any hit is near 12%. Unless noted, calls follow the shape of the dose curve; as a rule, active = well fitted curve in the direction sought with a large enough effect; inconclusive = small, poorly fitted or top-dose-only effect, or another doubt; inactive = no such curve, though single readings can be large; an effect the other way counts as inactive or inconclusive. Potency is read from the fitted curve at half-maximal effect.

SMILES	HCV inhibitor	SARS PLP yeast	NS1 inh	AMA1 RON2 block	Pf growth 48h	Pf growth 96h
CC(=O)NC(=S)Nc1ccc(NC(=O)c2cccs2)cc1	?	-16%	-5%	-12%	?	0%
O=S(=O)(Nc1ncccn1)c1ccc(NC(=S)N2CCN(Cc3ccc(F)cc3Cl)CC2)cc1	16%	-6%	-15%	29%	-21%	?
Cn1c(=O)c2c(nc(NCc3ccc4c(c3)OCO4)n2Cc2ccccc2)n(C)c1=O	?	-1%	2%	3%	13µM*	-21%
Cc1cc2cc(C(c3nnnn3Cc3ccccc3)N3CCc4ccccc43)c(=O)[nH]c2cc1C (centres undefined)	?	-2%	21%	-12%	/	5.2µM*
N#Cc1cn(CCOc2ccccc2F)c2ccccc12	-17%	-26%	-44%	-1%	2.9µM*	/
O=C1/C(=C\c2cccs2)N=C(c2cccs2)N1Nc1ccccc1	?	-15%	5%	-21%	4%	/
COc1ccccc1C1(CCNC(C)c2cccs2)CCOC(C(C)C)C1 (centres undefined)	?	1%	-4%	-20%	8.3µM*	8.3µM*
COc1ccc(NC(=O)C2C3C=CC(O3)C2C(=O)NCc2cccnc2)cc1 (centres undefined)	15%	-11%	5%	16%	25%	10µM*
CCCNC(=O)C1(CC2CC(c3ccccc3)=NO2)CCN(C(=O)c2ccccc2)CC1 (centres undefined)	5%	-1%	/	1%	12µM*	?
NCCNC[C@H](O)CO	/	/	6%	/	/	/
COc1cc(OC)cc(C(=O)NCCCCCCNC(=O)c2cc(OC)cc(OC)c2)c1	7.1µM*	1%	/	1%[11.6 µM]	?	?
COc1ccc(C(CNC(=O)CCNS(=O)(=O)c2ccc(Br)cc2)N2CCOCC2)cc1 (centres undefined)	-3%	/	/	-7%	/	/
Cc1c(C(=O)NCc2ccc3c(c2)OCO3)oc2ccc(S(=O)(=O)N3CCCCC3)cc12	?	3%	?	3%	10µM*	?
Nc1cc(C(=O)O)[nH]c(=O)n1	/	/	-4%	/	/	/
CC(=O)c1ccc(N2CCN(S(=O)(=O)c3cc(-c4cc(C)no4)ccc3C(C)C)CC2)cc1	-25%	-3%	4%	-11%	10µM*	?
NC(=O)c1cccc(-c2cc(Nc3ccc(OC(F)(F)F)cc3)ncn2)c1	?	-3%	-79%	5%	13µM*	15µM*
Cc1ccc(-c2cnc(-c3ccccc3C(=O)O)o2)cc1	7%	0%	-25%	-22%	18%	42%
N=S(=O)(O)Cc1noc2ccccc12	/	/	-4%	/	/	/
Cc1ccc(NC(=O)Cc2ccc3c(c2)OCCO3)cc1S(=O)(=O)N1CCCCC1	-27%	0%	11%	-4%	171%	5.2µM*
CNS(=O)(=O)c1ccc2nc(NC(=O)c3ccc(N4C(=O)CCC4=O)cc3)sc2c1	-10%	-1%	5%	-3%	?	3.7µM*
CC1(C)CC(=O)C(C=Nc2ccc(NC3=C(C#N)C(=O)CC(C)(C)C3)cc2)=C(O)C1	-1%	2%	6%	-7%	-13%	13%
COC(=O)CN(C#N)c1nc(NCc2ccccc2)nc(OC)n1	-10%	2%	12%	-1%	9.3µM*	?
Cc1cccc(C)c1OCc1cc(C(=O)N2CCN(C3CCCC3)CC2)no1	/	-1%	-12%	-4%	20%	8%
Cc1cc2[nH]c3ccccc3c2c(C)n1	?	2%	3%	-6%	6.6µM*	2.1µM*
